Assay outcomes as filed in PubChem BioAssay.
IP6K1 inhibitor: Primary qHTS assay for small molecule inhibitors of Inositol hexaphosphate kinase 1 (IP6K1). Inositol hexakisphosphate kinase 1 (Homo sapiens), Q92551. IP6K1 kinase, ADP-Glo luminescence, 2 h; hits give low values. activity change, % (series mostly up to about 58 µM). 140,000 tested, 0.81% active; in the data active = activity change below about -25%; also: % is scaled to controls: 0 for no effect and ±100 for the full control effect
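ADP-Glo luminescence measures ADP made by human IP6K1 during a 2 h RT reaction with ATP/IP6 (mix at 1.3 mM/130 uM); top library doses 57.5 and 19.1 uM final.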
KDM5B inhibitor: Primary screen for KDM5B Histone Demethylases FDH-coupled qHTS | Lysine-specific demethylase 5B (Homo sapiens), Q9UGL1 | KDM5B demethylase, FDH-coupled NADH fluorescence (FDH is formaldehyde dehydrogenase) | Potency, µM (titrated, usually from 57.7 µM), most hits filed as inhibitors | 220,000 tested, 2.6% active; also: potency is read from the fitted curve at half-maximal effect; 0% is about no effect; nearly all actives have a fitted effect of over 70% in size
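KDM5BΔAP (200 nM final) in 50 mM HEPES pH 7.5, 0.01% Tween-20 was preincubated 10 min at RT with compound over a concentration range. Substrate mix (H3K4me3 12.5 µM, α-KG 25 µM, Fe²⁺, ascorbate, NAD⁺, FDH) was added, and NADH fluorescence change over 30 min gave dose-response curves.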
SNCA expr inh: Primary qHTS assay for inhibitors of alpha-synuclein gene (SNCA) expression; HEK-293 SNCA-luciferase knock-in, luminescence, 24 h; Potency, µM (series often up to 57.2 µM), for inactives: at the top dose activity change, negative = inhibition, usual class: inhibitors; 140,000 tested, 0.17% active; AID 1671194, 2021;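 also: potency is read from the fitted curve at half-maximal effect; plate controls were DMSO cells for no effect and cell-free wells for full effect; nearly all actives have a fitted effect of over 45% in size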
SNCA viab count: GF-AFC viability counterscreen for inhibitors of alpha-synuclein gene (SNCA) expression; HEK-293-SNCA-luc viability, GF-AFC fluorescence, 24 h; Potency, µM (series often up to 57.1 µM), for the others: top-dose activity change, negative = cytotoxicity, hits mostly cytotoxic; 150,000 tested, 0.12% active; AID 1671193, 2021;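 also: potency is read from the fitted curve at half-maximal effect; 0% = DMSO-treated cells and -100% = medium-only wells without cells; nearly all actives have a fitted effect of over 30% in size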
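HEK-293-SNCA-luc cells (1500/well) plated 24 h, then exposed 24 h to a dilution series; GF-AFC added 30 min at 37C, fluorescence 405/540 nm; normalised to medium-only and DMSO wells, Hill fit.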
IP6K1 inh cnf: Confirmatory qHTS assay for small molecule inhibitors of Inositol hexaphosphate kinase 1 (IP6K1) | Potency, µM (top dose mostly 49 µM), for the others: top-dose activity change, negative = inhibition, usual class: inhibitors | 1,200 tested, 13% active | shares compounds with IP6K1 inhibitor | recombinant IP6K1 kinase, ADP-Glo luminescence, 2 h | AID 1645852, 2021; also: potency is read from the fitted curve at half-maximal effect; % is scaled to controls: 0 for no effect and ±100 for the full control effect; nearly all actives have a fitted effect of over 65% in size
An asterisk follows results filed as active; ! = not confirmed by another sample; [ ] = remark or other dose. An excerpt weighted towards active compounds, which were near 2.9% of everything screened. Unless noted, calls follow the shape of the dose curve; as a rule, active = well fitted curve in the direction sought with a large enough effect; inconclusive = small, poorly fitted or top-dose-only effect, or another doubt; inactive = no such curve, though single readings can be large; an effect the other way counts as inactive or inconclusive.

Screening CCc1oc2ccccc2c1C(=O)c1cc(I)c(O)c(I)c1 returned IP6K1 inhibitor -56*, SNCA expr inh -13%[25.6 µM], SNCA viab count 62%[23.9 µM] and IP6K1 inh cnf 3.5µM*.
For CCCCOc1ccc(S(=O)(=O)n2nc(C)c(S(=O)(=O)N3CCC(C)CC3)c2C)cc1 the results were IP6K1 inhibitor -26*, KDM5B inhibitor inconclusive, SNCA expr inh 4%, SNCA viab count -1% and IP6K1 inh cnf -6%.
For CCc1ccc(N2CC(c3noc(-c4ccccn4)n3)CC2=O)cc1 (centres undefined) the results were IP6K1 inhibitor 19, KDM5B inhibitor inactive, SNCA expr inh 1% and SNCA viab count 10%.
CC[C@H](C)[C@H](N)C(=O)N1CCC2(CCC(=O)N(Cc3ccccc3)C2)CC1 was read as IP6K1 inhibitor -39*, KDM5B inhibitor inactive, SNCA expr inh -7%, SNCA viab count inconclusive and IP6K1 inh cnf -6%.
`CN(C(=O)c1ccc(-c2nnc3ccc(NC(=O)C4CCC4)cn23)cc1)C1CCCCC1` gave IP6K1 inhibitor 8, KDM5B inhibitor inconclusive, SNCA expr inh 0% and SNCA viab count -8%.
Screening Cc1cc(C(=O)N/N=C/c2ccsc2)cs1 returned KDM5B inhibitor inactive.
For COc1ccc(-c2cc(C(=O)Oc3cccc(C)c3)c3cc(C)ccc3n2)cc1 the results were IP6K1 inhibitor -30*, KDM5B inhibitor inconclusive, SNCA expr inh -5%, SNCA viab count 11% and IP6K1 inh cnf -15%.
`O=Cc1cccc(-c2cccc(C(F)(F)F)c2)c1` gave IP6K1 inhibitor -36*, KDM5B inhibitor inactive, SNCA expr inh 2%[87.6 µM], SNCA viab count -2%[87.6 µM] and IP6K1 inh cnf inconclusive.
For Cn1cc(-c2ccc3nnc(C(F)(F)c4ccc5ncccc5c4)n3n2)cn1 the results were IP6K1 inhibitor 1, SNCA expr inh -15%, SNCA viab count -4% and IP6K1 inh cnf -19%.
`COc1cccc(Nc2ncc3c(n2)C(C)(C(=O)Nc2ccc(OC)nc2)CC3)c1` (centres undefined) gave IP6K1 inhibitor -11, KDM5B inhibitor inconclusive, SNCA expr inh -12%[87.6 µM] and SNCA viab count -27%[87.6 µM].
`COc1ccc2nc(SCC(O)c3cccc(Br)c3)[nH]c2c1` (centres undefined) gave IP6K1 inhibitor -44*, KDM5B inhibitor inconclusive, SNCA expr inh 11%, SNCA viab count -3% and IP6K1 inh cnf -19%.
`COc1ccc(-c2nc3ncccc3[nH]2)cc1` gave IP6K1 inhibitor -27*!, KDM5B inhibitor 32µM*!, SNCA expr inh -26%[87.6 µM], SNCA viab count -17%[87.6 µM] and IP6K1 inh cnf inconclusive.
COc1ccc(C(=O)Nc2ccc(-c3cc4ccccc4oc3=O)c(C)c2)cc1Br was read as IP6K1 inhibitor -28*, KDM5B inhibitor inconclusive, SNCA expr inh 38%, SNCA viab count 7% and IP6K1 inh cnf inconclusive.
For c1ccc(-c2nnc3ccc(NC4CCC4)nn23)nc1 the results were IP6K1 inhibitor -12, KDM5B inhibitor inconclusive, SNCA expr inh 23%[87.6 µM] and SNCA viab count 12%[87.6 µM].
For CS(=O)(=O)c1cccc(C(=O)N2CCCCCCC2)c1 the results were KDM5B inhibitor inactive.
For COc1ccccc1-c1ccc(C(=O)N2CCC(C(=O)N3CCC(Cc4ccccc4)CC3)CC2)cc1 the results were IP6K1 inhibitor 11, SNCA expr inh 0% and SNCA viab count -11%[12.5 µM].
`COc1ccc(NC(=O)C2CCC(CNS(=O)(=O)c3csc(C(N)=O)c3)CC2)cc1` (centres undefined) gave IP6K1 inhibitor -39*, KDM5B inhibitor inactive, SNCA expr inh -17%, SNCA viab count 8% and IP6K1 inh cnf inconclusive.
`CCOC(=O)c1cc2c(=O)n3ccccc3nc2n(Cc2ccco2)c1=NC(=O)c1cccc(F)c1` gave IP6K1 inhibitor -39*, KDM5B inhibitor inconclusive, SNCA expr inh 10%, SNCA viab count inconclusive and IP6K1 inh cnf -4%.
N#C/C(=C\c1ccc(O)c(O)c1)C(=O)Nc1ccccc1 was read as SNCA expr inh 109%, SNCA viab count 4% and IP6K1 inh cnf 16µM*.
O=Cc1cccc(-c2ccc(C(=O)O)cn2)c1 was read as IP6K1 inhibitor -16, KDM5B inhibitor inactive, SNCA expr inh -13%[87.6 µM] and SNCA viab count -6%[87.6 µM].
CCOCCNC(=O)c1c(C)nc2cnccn12 was read as IP6K1 inhibitor 2.
CC[C@H](CC#N)OC(=O)N[C@@H](C)c1cccc(NC(=O)Nc2ccc(-c3cnco3)c(OC)c2)c1 was read as IP6K1 inhibitor -39*, SNCA expr inh inconclusive, SNCA viab count inconclusive and IP6K1 inh cnf inconclusive.
Cc1ccc(NC(=O)Cn2ncn3c(cc4ccccc43)c2=O)cc1C was read as IP6K1 inhibitor -28*, KDM5B inhibitor inconclusive, SNCA expr inh 4%, SNCA viab count -8% and IP6K1 inh cnf -7%.
`CN(C)CCNc1oc(-c2ccc(F)cc2)nc1S(=O)(=O)c1ccc2c(c1)OCCO2` gave KDM5B inhibitor inactive.
COC(=O)c1cccnc1-n1c(=O)c2cccnc2n(CC(=O)Nc2ccccc2F)c1=O was read as IP6K1 inhibitor -28*, KDM5B inhibitor inconclusive, SNCA expr inh -9%, SNCA viab count -5% and IP6K1 inh cnf 16%.
COc1ccccc1-c1cccc(C(=O)N2CCN(C(=O)c3ccccc3F)CC2)c1 was read as IP6K1 inhibitor -3, SNCA expr inh 19% and SNCA viab count 3%[12.5 µM].
`Fc1ccc(CNc2nc(-c3ccccc3C(F)(F)F)nc3ccccc23)cc1` gave IP6K1 inh cnf -2%.
COc1ccc(N2CCN(CC(O)COc3ccccc3C(C)(C)C)CC2)cc1 (centres undefined) was read as IP6K1 inhibitor -27*, KDM5B inhibitor inconclusive, SNCA expr inh inconclusive, SNCA viab count 5% and IP6K1 inh cnf inconclusive.
`COc1ccc(C(=O)Nc2ccnn2Cc2cccs2)cc1S(=O)(=O)N(C)Cc1ccccc1` gave KDM5B inhibitor inactive.
`COc1ccc(N2CCN(C(=O)CCc3ccnc(N4CCOCC4)c3)CC2)cc1` gave IP6K1 inhibitor 14, KDM5B inhibitor inconclusive, SNCA expr inh -10% and SNCA viab count 17%.
Screening CC(C)NC(=O)N1CCC(N2CCN(Cc3ccc(F)cc3)C(=O)C2=O)CC1 returned IP6K1 inhibitor 10, KDM5B inhibitor inactive, SNCA expr inh 18% and SNCA viab count -11%.
For COc1cccc(CCC(=O)N2C[C@@H]3CC[C@H](C2)N(CC2CCC2)C3=O)c1 the results were IP6K1 inhibitor -31*, KDM5B inhibitor inactive, SNCA expr inh 14%, SNCA viab count 6% and IP6K1 inh cnf -11%.
Screening CC(C)(C)OC(=O)N1CC(Nc2ccc(Cl)cc2)C1 returned IP6K1 inhibitor -13, KDM5B inhibitor inactive, SNCA expr inh 32%[87.6 µM] and SNCA viab count -4%[87.6 µM].
